Assay outcomes from PubChem.
PLC-gamma1 inh: inhibitors of human phospholipase C gamma1. purified PLC-gamma1, fluorogenic substrate, fluorescence. inhibition, % at 12.2 µM. hit rate 0.84% among 370,000. AID 720700; in the data active = inhibition above about 9.5%
LEDGF integ inh: blocks HIV-1 LEDGF/p75-dependent DNA integration | AID 743269 | TR-FRET IN-LEDGF/p75 DNA integration, Eu/Cy5 | inhibition, % at 3.7 µM | hit rate 0.64% among 370,000;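 active = inhibition above the screen-wide mean plus 3 SD, cut at about 13% in these data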;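 also: signal is the Cy5 over europium emission ratio at 671 and 618 nm; 0% = plate median of compound wells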
PLCb3 inh: PLC-beta3 (human) inhibition, primary screen; Purified PLC-beta3, fluorogenic substrate, fluorescence; inhibition, % at 12.2 µM; Q01970; hit rate 0.18% among 370,000; in the data active = inhibition above about 11%;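 also: 0% = median of compound wells on plate and 100% = full blocker control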
UHRF1 MBD2 ctr: blocks human UHRF1 binding to methylated DNA; Q96T88; UHRF1 binding to methylated oligo, TR-FRET; inhibition, % at 4.4 µM; hit rate 0.75% among 370,000; AID 687016; in the data active = inhibition above about 21%;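 also: UHRF1 SRA domain binding a hemimethylated CpG hairpin DNA probe; 0% = median of test compound wells and 100% = reference inhibitor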
MBD2 inh: blocks human MBD2 binding to methylated DNA; Q9UBB5; inhibition, % at 4.4 µM; hit rate 0.31% among 370,000; TR-FRET, MBD2 binding to methylated oligonucleotide; in the data active = inhibition above about 13%
IN multimer up: counter-screen for LEDGF/p75 integration inhibitors: HIV-1 integrase multimerization activators; shares compounds with LEDGF integ inh; TR-FRET HIV-1 integrase multimerization, biochemical; activation, % at 7.7 µM; hit rate 17% among 2,000; AID 1053131; in the data active = activation above about 8.9%
TRFRET interf: TR-FRET optical interference, LEDGF/p75 integration counter-screen | shares compounds with LEDGF integ inh | TR-FRET optical interference counterscreen, HIV-1 IN multimerization | inhibition, % at 7.7 µM | 2,000 tested, under 10 active | AID 1053135;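 active = inhibition above the mean over all tested compounds plus 3 SD, which no compound reached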;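 also: 0% = integrase with antibodies and DMSO and 100% = antibodies without integrase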
IN-LEDGF confirm: confirmation of HIV-1 LEDGF/p75-dependent integration inhibitors; shares compounds with LEDGF integ inh; TR-FRET LEDGF/p75-dependent HIV-1 integration, biochemical; inhibition, % at 3.7 µM; hit rate 36% among 2,000; in the data active = inhibition above about 14%
Active calls of the source: *. Hits are enriched below; roughly 2.4% of the tested compounds scored in any of these assays.

What do the screens show for `COC(=O)c1cncn1C(C)c1ccccc1` (centres undefined)?
PLC-gamma1 inh: 3; LEDGF integ inh: 1; PLCb3 inh: 3; UHRF1 MBD2 ctr: 2; MBD2 inh: 5

Results for CC1CCC2[C@@H](C)C(=O)OC3O[C@]4(C)CCC1C32OO4 (some centres undefined) ?
PLC-gamma1 inh: 2; LEDGF integ inh: -1; PLCb3 inh: -3; UHRF1 MBD2 ctr: 0; MBD2 inh: 0

How did O=c1cc(C2CCNCC2)[nH][nH]1 do in these assays?
PLC-gamma1 inh: 7; LEDGF integ inh: 19*; PLCb3 inh: 6; UHRF1 MBD2 ctr: 13; MBD2 inh: 7; IN multimer up: -3; TRFRET interf: 9; IN-LEDGF confirm: -6

How did Cc1ccccc1NP(=O)(Oc1ccccc1F)Oc1ccccc1F do in these assays?
PLC-gamma1 inh: 3; LEDGF integ inh: 1; PLCb3 inh: 2; UHRF1 MBD2 ctr: 5; MBD2 inh: 2

How did Cc1cccc(N2C(=O)/C(=C/c3ccc(CN(CCC#N)S(C)(=O)=O)o3)C(=O)NC2=S)c1 do in these assays?
PLC-gamma1 inh: -23; LEDGF integ inh: 25*; PLCb3 inh: -34; UHRF1 MBD2 ctr: 7; MBD2 inh: -1; IN multimer up: 1; TRFRET interf: -4; IN-LEDGF confirm: 36*

How did Cc1cc(/C=C2\C(=O)NC(=O)N(c3ccc(F)cc3)C2=O)c(C)n1-c1ccc(C(=O)O)cc1 do in these assays?
PLC-gamma1 inh: -10; LEDGF integ inh: 4; PLCb3 inh: -10; UHRF1 MBD2 ctr: -1; MBD2 inh: 0

Results for Cc1ccc(N2C(=O)NC(=O)/C(=C\c3cc(C)n(-c4cc(C(=O)O)cc(C(=O)O)c4)c3C)C2=O)cc1 ?
PLC-gamma1 inh: 0; LEDGF integ inh: 36*; PLCb3 inh: -30; UHRF1 MBD2 ctr: 26*; MBD2 inh: -1; IN multimer up: 2; TRFRET interf: -8; IN-LEDGF confirm: 11

Results for COc1cc(C2c3cc(O)c(OC)cc3CC3C(=O)OCC32)ccc1O (centres undefined) ?
PLC-gamma1 inh: 2; LEDGF integ inh: 14*; PLCb3 inh: 6; UHRF1 MBD2 ctr: 0; MBD2 inh: 1; IN multimer up: -1; TRFRET interf: 6; IN-LEDGF confirm: -5

Results for COc1ccc(CCNCc2ccncc2)cc1 ?
PLC-gamma1 inh: 0; LEDGF integ inh: 14*; PLCb3 inh: 1; UHRF1 MBD2 ctr: -1; MBD2 inh: -4; IN multimer up: -3; TRFRET interf: 9; IN-LEDGF confirm: 2

How did C=Cn1ccnc1P(=S)(c1nccn1C=C)c1nccn1C=C do in these assays?
PLC-gamma1 inh: 3; LEDGF integ inh: 1; PLCb3 inh: 2; UHRF1 MBD2 ctr: -1; MBD2 inh: -3

How did Cc1c(OC(=O)N(C)C)ccc2c1O/C(=C\c1ccco1)C2=O do in these assays?
PLC-gamma1 inh: -42; LEDGF integ inh: 18*; PLCb3 inh: -67; UHRF1 MBD2 ctr: 4; MBD2 inh: 2; IN multimer up: 0; TRFRET interf: -1; IN-LEDGF confirm: -3

How did COc1cc2c(c3oc4cccc(O)c4c(=O)c13)[C@@H]1C=CO[C@@H]1O2 do in these assays?
PLC-gamma1 inh: -2; LEDGF integ inh: -1; PLCb3 inh: -1; UHRF1 MBD2 ctr: -1; MBD2 inh: 5
